Bioassay records from PubChem.
rCAG binder – binds r(CAG) RNA repeats; r(CAG) RNA repeat, TO-PRO-1 dye displacement fluorescence; inhibition, % at 3 µM; actives 1.3% (n = 370,000);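 active = inhibition above the plate cutoff, the mean of all test compounds on that plate plus 3 SD, cut at about 35% in these data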;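 also: 0% = DMSO alone and 100% = 100 µM mitoxantrone as full dye displacement; higher means more dye released from RNA so lower well fluorescence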
ADAM10 inh – inhibits human ADAM10 | AID 720582 | recombinant ADAM10, EDANS/DABCYL FRET peptide cleavage, 3 h | inhibition, % at 7 µM | actives 0.62% (n = 370,000);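 active = inhibition above a per-campaign cutoff equal to the mean of compounds falling between control-based bounds plus 3 SD, cut at about 20% in these data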;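 also: 0% = DMSO wells while the 100% control is not disclosed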
Target sequence (O14672 214-748 limits assumed): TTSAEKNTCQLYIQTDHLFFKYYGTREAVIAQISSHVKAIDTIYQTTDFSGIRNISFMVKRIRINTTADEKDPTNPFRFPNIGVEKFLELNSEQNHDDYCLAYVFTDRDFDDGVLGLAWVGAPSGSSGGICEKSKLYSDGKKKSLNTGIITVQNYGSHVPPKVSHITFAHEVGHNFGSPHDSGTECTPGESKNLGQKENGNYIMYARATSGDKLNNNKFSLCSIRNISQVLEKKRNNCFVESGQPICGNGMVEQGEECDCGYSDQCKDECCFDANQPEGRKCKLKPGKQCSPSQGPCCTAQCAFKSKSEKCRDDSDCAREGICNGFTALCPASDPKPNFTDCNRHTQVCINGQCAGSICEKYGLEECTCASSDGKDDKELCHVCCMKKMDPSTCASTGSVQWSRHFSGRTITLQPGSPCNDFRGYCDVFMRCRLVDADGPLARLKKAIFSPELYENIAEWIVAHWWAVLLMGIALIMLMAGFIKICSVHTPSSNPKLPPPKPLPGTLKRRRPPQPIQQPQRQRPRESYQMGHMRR
AHR act – human AHR activation; P35869; AHR-responsive luciferase reporter cells, luminescence; activation, % at 5 µM; actives 2.5% (n = 320,000); AID 2796; in the data active = activation above about 47%;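 also: 0% = vehicle wells and 100% = reference agonist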
ADAM17 inh – inhibits human ADAM17; recombinant ADAM17, EDANS/DABCYL FRET peptide cleavage; inhibition, % at 6.95 µM; actives 0.83% (n = 370,000); AID 720648;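 active = inhibition above the mean of compounds lying between control limits plus 3 SD, set per campaign, cut at about 8.5% in these data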;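 also: 0% = DMSO-only wells as the low control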
GRIN3A LBD mod – NR3A (human) ligand-binding domain modulation; Tm shift relative to glycine control, % at 25 µM; actives 2.5% (n = 340,000); NR3A LBD differential scanning fluorimetry, Tm shift; 0% = protein alone, 100% = glycine-bound protein;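 active = melting temperature shift of at least 10% of the positive control shift, at one fixed dose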
proKLK7 act – activators of human kallikrein-7 zymogen | P49862 | purified proKLK7, EDANS-DABCYL substrate fluorescence; 100% is mature enzyme control, 0% vehicle | activation, % at 7 µM | actives 0.9% (n = 370,000);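 active = activation above the mean of all tested compounds plus 3 SD, computed per campaign excluding outliers beyond control limits, cut at about 13% in these data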
Numbers without * were called inactive; nt = not tested or not shown. In the library only some 7% were active in any assay of this set; here they are far more common.

SMILES	rCAG binder	ADAM10 inh	AHR act	ADAM17 inh	GRIN3A LBD mod	proKLK7 act
COc1ccc2nc(NC(=O)Nc3ccccc3)sc2c1	43.1*	-2.4	7.3	-3.5	22.7*	-0.2
COc1ccccc1-c1nc(=S)c(C(C)=O)c(C)[nH]1	-0.5	5.2	54.0*	-0.7	1.9	-0.4
Cc1cc(NC(=O)CSc2nnc(C3CC3)n2-c2ccccc2)no1	-4.2	-1.9	48.1*	1.1	0.4	-0.1
COc1ccc(-n2c(COc3ccccc3)nnc2SCc2nc3ccccc3[nH]2)cc1	2.2	-8.0	nt	-4.0	nt	0.1
COCCNC(=O)C[C@H]1CC[C@H]2[C@@H](COc3ccc(NC(=O)Nc4cccc(F)c4)cc3C(=O)N2C)O1	3.5	-1.6	nt	-6.1	nt	0.6
COc1ccc(-c2csc(NC(=O)c3ccc(C(C)(C)C)cc3)c2C(=O)O)cc1	nt	nt	5.4	nt	-0.9	nt
CC(C)C[C@H]1COc2cc(Br)ccc2S(=O)(=O)N1Cc1cn(Cc2ccc(F)cc2)nn1	1.3	-3.9	nt	-2.1	nt	0.0
O=C(Cn1c2ccc(F)cc2c2nc3n(c(=O)c21)CCS3)Nc1ccc(Cl)cc1F	9.1	-25.2	-0.3	-6.7	-2.4	-1.9
Cc1ccc(-c2cc(C(=O)N/N=C/c3c(C)nn(-c4ccccc4)c3C)n[nH]2)s1	8.7	-2.5	nt	0.5	14.8*	-1.0
CCn1cc(C2=NC(C(C)C)CO2)c2ccccc21 (configuration not stated)	-1.5	-13.6	53.1*	-4.0	-2.5	-0.5
O=C(NC(C(=O)N/N=C/c1ccncc1)c1n[nH]c(=O)c2ccccc12)c1ccccc1 (configuration not stated)	1.0	-4.0	5.9	-2.0	0.9	-0.4
COc1ccc(C(=O)Nc2nc3ccc(OC)cc3s2)cc1	12.9	-55.7	nt	-13.6	32.4*	-56.2
CC(=O)Nc1ccc(-c2csc(Nc3ccc(Cl)cn3)n2)cc1	17.1	-8.5	-2.8	-7.7	26.2*	0.0
CCOC(=O)C1CCCN(C(=S)NC2CCCC2)C1 (configuration not stated)	-3.1	7.3	-3.2	-0.8	-1.1	0.8
COc1cccc(NC(=O)C2CCN(S(=O)(=O)c3ccc4c(c3)C(C)(C)C(=O)N4C)CC2)c1	1.0	-5.6	0.0	-2.4	0.8	-0.7
COc1ccc(S(=O)(=O)N2CCOCC2)cc1NC(=O)COC(=O)CCOc1ccc(C)cc1	-0.4	-6.7	-1.0	0.4	2.1	0.5
CN(CCCOC(=O)CC1C=CCC1)C1CN(Cc2cn(Cc3ccccc3Cl)nn2)S(=O)(=O)C1 (configuration not stated)	2.8	-4.7	nt	-5.0	nt	-0.7
Cn1nnnc1SCC(=O)Nc1ccc(S(=O)(=O)N2CCOCC2)cc1	1.2	-1.0	-0.2	-1.7	0.8	0.3
COc1ccc(NC(=O)COC(=O)c2ccccc2SCC(=O)N2CCCC2)cc1	-1.8	-1.9	0.1	0.8	19.5*	-0.1
COc1ccccc1C1C=C(c2ccc(Cl)cc2)Nc2nc(N3C(=O)CCC3=O)nn21 (configuration not stated)	3.7	-112.5	0.3	-33.6	3.4	5.8
O=C1C(=Cc2cccs2)Oc2ccccc21	-0.9	1.2	nt	-1.4	0.8	0.7
CCCCN1CCc2c1nc1ccc(Br)cc1c2N	16.1	-48.7	76.3*	-21.4	-3.1	5.6
Cc1ccc2cc(CN(c3cccc(C)c3C)S(=O)(=O)c3ccccc3)c(=O)[nH]c2c1	3.4	-16.2	1.4	-0.2	1.6	0.6
O=C(O)c1ccccc1-c1ccccc1C(=O)Nc1ccccc1	-1.4	-5.5	6.1	0.5	-11.2	0.3
Cc1ccc(NC(=O)c2ccc3c(c2)OCCO3)cc1	0.8	-0.9	-7.2	0.1	-1.3	-0.3
SMILES	rCAG binder	ADAM10 inh	AHR act	ADAM17 inh	GRIN3A LBD mod	proKLK7 act
O=C(Nc1cccs1)Nc1ccccc1Br	0.4	-5.1	57.5*	-2.8	4.6	-0.4
CCS(=O)(=O)Nc1cc(-c2nc3cccnc3s2)ccc1C	8.4	-171.6	70.0*	-49.3	-2.5	-3.4
Cc1cc(-c2csc(NC(=O)c3ccc(C#N)cc3)n2)c(C)n1Cc1ccco1	59.4*	5.5	5.4	5.5	4.2	-0.1
O=c1oc(-c2ccccc2)cc(Cl)c1Cl	3.0	-17.7	3.6	-7.6	-0.1	347.0*
CC(C)c1ccc(C2C3CSCC=C3C(C#N)=C(N)C2(C#N)C#N)cc1 (configuration not stated)	nt	nt	46.3	nt	nt	nt
O=[N+]([O-])c1ccc(N/N=C/c2sc(N3CCOCC3)nc2-c2ccccc2)c(S(=O)(=O)Nc2ccc(Cl)cc2)c1	11.1	13.9	nt	7.0	21.2*	-0.5
